Measured values from PubChem BioAssay (Tox21).
Inconclusive results are not listed. Calls of active or inactive are those of the source. Unless noted, calls follow the shape of the dose curve; as a rule, active = well fitted curve in the direction sought with a large enough effect in the repeat runs; inconclusive = weak or mixed curves; inactive = no such curve, though single readings can be large; an effect the other way counts as inactive or inconclusive.

Assays:
[1] = qHTS assay to identify small molecule antagonists of the glucocorticoid receptor (GR) signaling pathway - cell viability counter screen (AID 720693); also: nearly all actives have a fitted effect of over 55% in size
[2] = qHTS assay for identifying genotoxic compounds that show differential cytotoxicity against isogenic chicken DT40 cell lines with known DNA damage response pathways - Rev3 mutant cell line (AID 743014); also: nearly all actives have a fitted effect of over 55% in size
[3] = qHTS assay for identifying genotoxic compounds that show differential cytotoxicity against isogenic chicken DT40 cell lines with known DNA damage response pathways - Rad54/Ku70 mutant cell line (AID 743015); also: nearly all actives have a fitted effect of over 60% in size
[4] = qHTS assay to identify small molecule antagonists of the androgen receptor (AR) signaling pathway - cell viability counter screen (AID 743033; also: nearly all actives have a fitted effect of over 45% in size)
[5] = qHTS assay to identify small molecule antagonists of the androgen receptor (AR) signaling pathway using the MDA cell line - cell viability counter screen (AID 743041; also: nearly all actives have a fitted effect of over 45% in size)
Method in brief: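 Cytotoxicity counter screen: MDA-kb2 AR-luc cells, compound + R1881, 16 h, 37C, 0% CO2; CellTiter-Fluor added at 15.5 h, fluorescence read after 30 min.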

[6] = qHTS assay to identify small molecule antagonists of the thyroid receptor (TR) signaling pathway - cell viability counter screen (AID 743064); also: nearly all actives have a fitted effect of over 50% in size
Method in brief: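 In rat pituitary GH3.TRE-Luc reporter cells co-exposed to compound and 1 nM T3 for 23.5 h, cytotoxicity was assessed with CellTiter-Fluor in the same wells, read by fluorescence.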

[7] = qHTS assay to identify small molecule antagonists of the thyroid receptor (TR) signaling pathway (AID 743065); also: series mostly up to about 70 µM; nearly all actives have a fitted effect of over 55% in size
Method in brief: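 GH3.TRE-Luc rat pituitary cells (two TREs driving luciferase) were dosed with compound, then stimulated with 1 nM T3 (final) for 23.5 h at 37 C. ONE-Glo luminescence was the read-out, with CellTiter-Fluor fluorescence as the cytotoxicity counter-screen.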

[8] = test system: thyroid hormone receptor (rat, GH3 cells); assay: qHTS assay to identify small molecule agonists of the thyroid receptor (TR) signaling pathway (AID 743066; calls by dose curve)
[9] = molecular target: Estrogen receptor (Homo sapiens) (UniProt P03372); assay: qHTS assay to identify small molecule antagonists of the estrogen receptor alpha (ER-alpha) signaling pathway (AID 743069; active = well fitted curve in the direction sought with a large enough effect in the signal ratio in the repeat runs, not every such curve was filed as active; the % refers to the signal ratio)
Method in brief: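 Beta-lactamase FRET fluorescence is read after 2 hr at room temperature with LiveBLAzer B/G substrate. Before that, ER-alpha-bla HEK293 cells sit 4 hr after plating, then receive compound plus 17beta-estradiol and incubate 18 hr at 37C.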

[10] = molecular target: Estrogen receptor (Homo sapiens) (UniProt P03372); assay: qHTS assay to identify small molecule agonists of the estrogen receptor alpha (ER-alpha) signaling pathway (AID 743075; calls by dose curve;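 also: HEK293 GripTite cells with ER-alpha and UAS-driven beta-lactamase reporter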)
[11] = molecular target: Estrogen receptor (Homo sapiens) (UniProt P03372); assay: qHTS assay to identify small molecule agonists of the estrogen receptor alpha (ER-alpha) signaling pathway using the BG1 cell line (AID 743079); also: nearly all actives have a fitted effect of over 20% in size
[12] = qHTS assay to identify small molecule antagonists of the estrogen receptor alpha (ER-alpha) signaling pathway using the BG1 cell line (AID 743080; calls by dose curve;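 also: BG1 cells stimulated with 17beta-estradiol alongside compound; series mostly up to about 70 µM; nearly all actives have a fitted effect of over 25% in size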)
Method in brief: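 Readout is ONE-Glo luminescence, taken 30 min at room temperature after reagent addition, preceded by a CellTiter-Fluor viability read; BG1-Luc-4E2 cells had received compound and 17beta-estradiol for 21.5 h at 37 C.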

[13] = qHTS assay to identify small molecule antagonists of the estrogen receptor alpha (ER-alpha) signaling pathway using the BG1 cell line - cell viability counter screen (AID 743081);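 also: compound given together with 17beta-estradiol as the ER stimulus; series mostly up to about 70 µM; nearly all actives have a fitted effect of over 45% in size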
Aromatase (Homo sapiens) = Aromatase (Homo sapiens) (UniProt P11511); assay: qHTS assay to identify aromatase inhibitors (AID 743083); also: series mostly up to about 70 µM; nearly all actives have a fitted effect of over 55% in size
[14] = qHTS assay to identify aromatase inhibitors - cell viability counter screen (AID 743084)
[15] = molecular target: Androgen receptor (Homo sapiens) (UniProt P10275); assay: qHTS assay to identify small molecule antagonists of the androgen receptor (AR) signaling pathway (AID 743035; active = well fitted inhibition curve with a large enough effect in the signal ratio in the repeat runs, not every such curve was filed as active; the % refers to the signal ratio)
Method in brief: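 AR-bla HEK293 reporter cells; 4 h settle at 37C/5% CO2; compound + R1881 agonist, 16 h at 37C; LiveBLAzer B/G FRET substrate 2 h RT; fluorescence intensity read. qHTS format.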

[16] = molecular target: Androgen receptor (Homo sapiens) (UniProt P10275); assay: qHTS assay to identify small molecule agonists of the androgen receptor (AR) signaling pathway (AID 743036; active = well fitted activation curve with a large enough effect in the signal ratio in the repeat runs, with a control signal flat, not every such curve was filed as active; the % refers to the signal ratio)
Method in brief: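 Cell-based FRET reporter assay: HEK293 line with a UAS-beta-lactamase construct, compounds added in DMSO, 16 h exposure at 37C, then 2 h substrate step at room temperature and fluorescence intensity read.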

[17] = molecular target: Androgen receptor (Homo sapiens) (UniProt P10275); assay: qHTS assay to identify small molecule antagonists of the androgen receptor (AR) signaling pathway using the MDA cell line (AID 743042; also: nearly all actives have a fitted effect of over 55% in size)
Method in brief: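 MDA-kb2 breast carcinoma cells carrying MMTV-luciferase (AR/GR responsive) were co-treated with compounds and the agonist R1881 for 16 h at 37C. Inhibition read as ONE-Glo luminescence; CellTiter-Fluor fluorescence measured in parallel for cytotoxicity.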

[18] = qHTS assay to identify small molecule antagonists of the estrogen receptor alpha (ER-alpha) signaling pathway - cell viability counter screen (AID 743074; calls by dose curve;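 also: HEK293 cells carrying ER-alpha-UAS-bla reporter stimulated with 17beta-estradiol; nearly all actives have a fitted effect of over 45% in size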)

Measured: Potency

Chain of Androgen receptor (Homo sapiens) (P10275 whole entry, looked up): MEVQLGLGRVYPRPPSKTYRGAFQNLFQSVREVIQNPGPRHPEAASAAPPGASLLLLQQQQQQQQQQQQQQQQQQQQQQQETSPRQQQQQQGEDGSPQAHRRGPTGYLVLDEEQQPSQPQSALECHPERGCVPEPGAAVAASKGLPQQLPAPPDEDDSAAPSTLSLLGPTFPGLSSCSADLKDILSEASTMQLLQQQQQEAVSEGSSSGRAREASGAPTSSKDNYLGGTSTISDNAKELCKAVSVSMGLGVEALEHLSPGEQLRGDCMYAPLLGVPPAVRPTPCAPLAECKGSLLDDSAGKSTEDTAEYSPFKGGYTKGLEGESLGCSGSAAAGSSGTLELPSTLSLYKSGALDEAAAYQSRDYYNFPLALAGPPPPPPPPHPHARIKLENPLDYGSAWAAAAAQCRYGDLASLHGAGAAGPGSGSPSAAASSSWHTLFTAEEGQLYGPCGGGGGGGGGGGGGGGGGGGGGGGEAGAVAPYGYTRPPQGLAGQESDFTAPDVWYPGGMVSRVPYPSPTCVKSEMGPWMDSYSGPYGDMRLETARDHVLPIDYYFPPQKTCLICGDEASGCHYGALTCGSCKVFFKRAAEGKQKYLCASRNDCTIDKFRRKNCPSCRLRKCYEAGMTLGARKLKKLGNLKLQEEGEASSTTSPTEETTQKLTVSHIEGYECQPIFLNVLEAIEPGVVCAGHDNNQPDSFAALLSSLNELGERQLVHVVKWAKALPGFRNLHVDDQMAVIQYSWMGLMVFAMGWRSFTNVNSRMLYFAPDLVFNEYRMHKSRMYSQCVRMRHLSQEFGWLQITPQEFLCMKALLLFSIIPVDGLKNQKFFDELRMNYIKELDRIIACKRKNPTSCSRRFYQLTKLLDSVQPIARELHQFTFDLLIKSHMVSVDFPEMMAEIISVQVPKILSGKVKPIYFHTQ
Chain of Estrogen receptor (Homo sapiens) (P03372 whole entry, looked up): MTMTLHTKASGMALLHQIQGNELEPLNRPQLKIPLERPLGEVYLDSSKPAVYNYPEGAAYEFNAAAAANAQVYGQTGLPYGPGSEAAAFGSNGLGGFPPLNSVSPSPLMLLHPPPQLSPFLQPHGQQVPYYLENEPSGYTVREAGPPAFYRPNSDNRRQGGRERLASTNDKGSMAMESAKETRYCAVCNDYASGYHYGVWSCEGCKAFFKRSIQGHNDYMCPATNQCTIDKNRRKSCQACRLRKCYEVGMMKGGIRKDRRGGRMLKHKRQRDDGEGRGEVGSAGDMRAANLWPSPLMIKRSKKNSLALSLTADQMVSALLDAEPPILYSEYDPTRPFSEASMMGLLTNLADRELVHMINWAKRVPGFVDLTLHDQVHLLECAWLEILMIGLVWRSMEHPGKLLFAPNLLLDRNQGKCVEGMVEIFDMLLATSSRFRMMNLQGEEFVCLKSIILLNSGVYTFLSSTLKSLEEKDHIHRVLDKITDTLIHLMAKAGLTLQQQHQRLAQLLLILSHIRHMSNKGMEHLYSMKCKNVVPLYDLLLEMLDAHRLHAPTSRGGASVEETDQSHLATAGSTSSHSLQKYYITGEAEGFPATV
Chain of Aromatase (Homo sapiens) (P11511 whole entry, looked up): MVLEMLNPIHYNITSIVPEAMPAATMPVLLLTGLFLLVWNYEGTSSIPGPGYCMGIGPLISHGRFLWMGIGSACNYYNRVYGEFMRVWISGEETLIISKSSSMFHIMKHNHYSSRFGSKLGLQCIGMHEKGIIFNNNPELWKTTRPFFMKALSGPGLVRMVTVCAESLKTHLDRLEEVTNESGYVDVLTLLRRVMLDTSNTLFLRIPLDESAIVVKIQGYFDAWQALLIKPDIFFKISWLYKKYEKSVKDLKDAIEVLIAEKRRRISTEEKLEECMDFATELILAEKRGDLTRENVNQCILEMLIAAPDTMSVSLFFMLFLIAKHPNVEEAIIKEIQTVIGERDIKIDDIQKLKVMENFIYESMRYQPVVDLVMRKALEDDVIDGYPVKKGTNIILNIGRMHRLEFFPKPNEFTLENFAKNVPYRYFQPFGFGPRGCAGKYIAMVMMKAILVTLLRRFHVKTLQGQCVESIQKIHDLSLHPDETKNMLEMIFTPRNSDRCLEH

C=CCOc1c(Br)cc(Br)cc1Br
not listed: [15] | [16] | [17] | [18]
inactive: all other assays above

CN[C@@H]1[C@H](O)[C@H](NC)[C@H]2O[C@@]3(O)C(=O)C[C@@H](C)O[C@H]3O[C@@H]2[C@H]1O
not listed: [4] | [12] | [13]
inactive: all other assays above

COc1ccc(/C=N/NC(=O)c2ccncc2)cc1OC
not listed: [2]
inactive: all other assays above

CC1(N)CCC(C(C)(C)N)CC1 (stereo not drawn)
inactive: [1] | [2] | [4] | [5] | [7] | [8] | [18] | [13] | Aromatase (Homo sapiens) | [14]

CCCCCC1Nc2cc(C(F)(F)F)c(S(N)(=O)=O)cc2S(=O)(=O)N1 (stereo not drawn)
not listed: [3] | [12] | [15] | [16] | [17]
inactive: all other assays above

CCC(C)(CCC(C)C)C(=O)[O-].CCC(C)(CCC(C)C)C(=O)[O-].[Zn+2] (stereo not drawn)
inactive: [1] | [2] | [3] | [4] | [5] | [6] | [7] | [8] | [18] | [13]

CCCCCCCCCOCC1CO1 (stereo not drawn)
not listed: [9] | [10] | [11] | [12] | Aromatase (Homo sapiens) | [15] | [16] | [17]
inactive: all other assays above

Nc1cc(S(=O)(=O)O)ccc1S(=O)(=O)O
inactive: [1] | [2] | [3] | [5] | [6] | [8] | [18] | [13] | Aromatase (Homo sapiens) | [14]

FC(F)(F)c1ccc(Cl)cc1Cl
inactive: [1] | [2] | [4] | [5] | [7] | [8] | [18] | [13] | Aromatase (Homo sapiens) | [14]

NS(=O)(=O)c1ccc(Cl)c(S(N)(=O)=O)c1
not listed: [7] | [15] | [16] | [17]
inactive: all other assays above

CCOC(=O)C(C)(C)C
not listed: [2] | [12] | [15] | [16] | [17]
inactive: all other assays above
